The values that follow come from PubChem BioAssay (NCI).

SMILES strings stand for the structures. The panel holds about 83,000 compounds, 20% with a hit somewhere; the sample as a whole holds those more often.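 How to read the values: 0–100, growth inhibition (40 = 60% inhibited); 0, no net growth; -100 to 0, cell death (-40 = 40% of starting cells died; -100 = all dead).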 Active and inactive are the calls of the source. How the source made its calls: active means growth percent below 10; inactive means the rest.

For the test, the system named is 786-0 renal. In words: NCI-60 one-dose screen, 48 h (100 = growth as untreated, 0 = no growth, -100 = all killed). As to conditions: 10 µM unless noted.
In the case of `COc1cc2c(c(OC)c1OC)C(=O)CC(c1cccc(NC(=O)[C@@H](N)CC(C)C)c1)O2` (stereo partly drawn), the growth is 96.4% (inactive).

`CN1CCN(/C(=N\c2sc(-c3ccccc3)nc2-c2ccccc2)c2ccccc2)CC1`: the growth was 78.7% (inactive).

Regarding `Cc1ccc(-c2nnc3ccc(N/N=C/c4ccccc4)nn23)cc1`, the growth was 99% (inactive).

For `COc1ccc(C(=O)/C=C/c2ccccc2Br)cc1S(N)(=O)=O`, the growth was -78% (active).

With `CC1=C(C(=O)OCc2ccccc2)C(c2c(O)cc(O)cc2O)n2c(nc3ccccc32)N1` (stereo not drawn), the growth was 49.4% (inactive).

Take `CCCCc1c(Nn2cnnn2)no[n+]1[O-]`: the growth is 56.2% (inactive).

Turning to `CC(C)CSc1nc(NCCc2c[nH]c3ccccc23)c(C#N)c(-c2ccc(Cl)cc2)n1`, the growth was 67% (inactive).

With `CN1CCc2c(sc3ncnc(N/N=C/c4ccc(Cl)cc4Cl)c23)C1`, the growth was -93.9% (active).

Consider `N#Cc1c(-c2ccc(Br)cc2)nc2n[nH]c(-c3ccc(Br)cc3)c2c1-c1ccc(F)cc1`, for which the growth is 102% (inactive).

For the molecule `CC(=O)OC[C@@]1(C)C2CC[C@]3(C)C(CC=C4C5CC(C)(C)CC[C@]5(C(=O)Nc5ccc(F)cc5)CC[C@]43C)[C@@]2(C)C[C@@H](OC(C)=O)[C@@H]1OC(C)=O` (stereo partly drawn), the growth is 59% (inactive).

With `NS(=O)(=O)c1ccc(N=Nc2c(O)n(CC(=O)Nc3ccccc3Cl)c3ccccc23)cc1`, the growth was 11.9% (inactive).

As to `CCCCNC(=S)Nc1ccc(OCc2nc3ccccc3[nH]2)cc1`, the growth is 62.3% (inactive).

On to `Cc1cc2nc3c4ccccc4n(CCCN(C)C)c3nc2cc1C`, for which the growth was 3.7% (active).

Take `COc1cc2c(c(OC)c1OC)C(=O)CC(c1cccc(NC(=O)c3cc(NC(=O)[C@@H](N)CO)ccc3C)c1)O2` (stereo partly drawn): the growth is 107% (inactive).

`CC(=O)OC[C@@]1(C)C2CC[C@]3(C)C(CC=C4C5CC(C)(C)CC[C@]5(C(=O)Nc5ccc(C)cc5)CC[C@]43C)[C@@]2(C)C[C@@H](OC(C)=O)[C@@H]1OC(C)=O` (stereo partly drawn): the growth is 57.1% (inactive).

Consider `Cc1ccc(C(=O)CSc2nc3ccc(F)cc3c(=O)n2-c2ccc(Cl)cc2)cc1`, for which the growth is 10.7% (inactive).

As to `COc1ccc(-c2ccnc(SCc3cc4cc(Cl)ccc4[nH]c3=O)n2)cc1`, the growth is -25.5% (active).

On to `COc1cc(-c2ccc(/C=N/NC(=O)c3[nH]c4ccc(Br)cc4c3-c3ccccc3)o2)cc(OC)c1OC`, for which the growth is 67.2% (inactive).

Regarding `CC1=C(C(=O)OC(C)C)C(c2cccc(O)c2)NC(=S)N1` (stereo not drawn), the growth was 106% (inactive).

For the molecule `COc1cccc(COc2ccc(NC(=O)Nc3ccc(Cl)c(C(F)(F)F)c3)cc2)c1`, the growth was 34.5% (inactive).

In the case of `COc1ccc(C(=O)Nc2n[nH]c(Nc3ccccc3)c2C#N)cc1`, the growth was 104% (inactive).

Regarding `O=C(c1ccc(OCCN2CCOCC2)cc1)C1[C@H](c2ccc(Cl)cc2)[C@@H](c2ccccc2)NC12C(=O)Nc1ccc(Cl)cc12` (stereo partly drawn), the growth is 16.6% (inactive).

Take `O=C(N=Nc1c(O)[nH]c2ccc([N+](=O)[O-])cc12)c1ccc2nc(-c3ccccc3)[nH]c2c1`: the growth is 91.4% (inactive).

Consider `CCN(CC)C(=O)N/C(N)=N/c1nc2ccccc2s1`, for which the growth was 63.2% (inactive).

For `Nc1nnc(-c2c[nH]c3ncc(Br)cc23)c(-c2c[nH]c3ccc(F)cc23)n1`, the growth was 39.2% (inactive).

As for `O=C(COc1ccc(NC(=O)Nc2ccccc2)cc1)N=Nc1c(O)[nH]c2ccc([N+](=O)[O-])cc12`, the growth is 16.7% (inactive).

As for `CC(=O)Nc1ccc(-n2cnc3cc(-c4ccc(O)cc4)ccc32)cc1C(F)(F)F`, the growth was 20.3% (inactive).

In the case of `CN(C)CCn1c2ccccc2c2nc3cc4ccccc4cc3nc21`, the growth was -44.3% (active).

Consider `COc1cc2oc(-c3cccc(C(=O)Nc4cccc([N+](=O)[O-])c4)c3)cc(=O)c2c(OC)c1OC`, for which the growth was -22.9% (active).

With `Cc1cccc(NC(=O)[C@]23CCC(C)(C)CC2C2=CCC4[C@@]5(C)C[C@@H](O)[C@H](O)[C@@](C)(CO)C5CC[C@@]4(C)[C@]2(C)CC3)c1` (stereo partly drawn), the growth is 22.7% (inactive).

Consider `O=C(/C=C/c1cccc(OCc2ccccc2)c1)c1nc2ccccc2[nH]1`, for which the growth is -60.7% (active).

With `COc1ccc(N2N=C(c3ccc4c(c3)OCO4)CC2c2cccc(NC(=O)CCNS(=O)(=O)c3ccc(Cl)cc3)c2)cc1` (stereo not drawn), the growth was 43% (inactive).

`CN(C)c1ccnc(CNCCSC2(c3ccccc3)c3ccccc3C=Cc3ccccc32)c1`: the growth is -46.8% (active).

As to `CC1=C(C(=O)c2ccccc2)C(c2ccc(-n3cncn3)cc2)n2c(nc3ccccc32)N1` (stereo not drawn), the growth was 96.8% (inactive).

With `Cc1cnc(C(=O)NNc2nc3cc(F)ccc3n3c(C(=O)N4CC5CC(C4)N5)ccc23)cn1`, the growth is -2.57% (active).

For the molecule `CN(C)CCCNC(=O)c1cc(NC(=O)c2cc(NC(=O)c3ccc(C#Cc4ccccc4)cc3)cn2C)cn1C`, the growth was -86.9% (active).

With `N/C(=N\N=C\c1ccc([N+](=O)[O-])cc1)c1c(N)nc(=S)[nH]c1-c1ccc(Cl)cc1Cl`, the growth is 54.1% (inactive).

Regarding `C=C1CCC2C3(C)COC(c4cccc(F)c4)OC3CCC2(C)C1C/C=C1/C(=O)OCC1O` (stereo not drawn), the growth is -84.8% (active).
